Source: PubChem BioAssay (Tox21)
Values joined by “and” are separate entries in the source; they are usually repeats but may differ in a detail not shown here. Identical values can stand only once. Values without a mark were called inactive. Records with an inconclusive call do not appear. A call without a number means that no potency is given here. Active and inactive are the calls of the source. Calls follow the shape of the full dose curve.

Assays:
[1] = target: Acetylcholinesterase (Homo sapiens) (UniProt P22303); experiment: Acetylcholinesterase (AChE) small molecule antagonists: colormetric cell-based qHTS assay (AID 1347395); also: nearly all actives have a fitted effect of over 30% in size; also: potency is read from the fitted curve at half-maximal effect
Acetylcholinesterase (Homo sapiens), sequence (P22303 whole entry, looked up): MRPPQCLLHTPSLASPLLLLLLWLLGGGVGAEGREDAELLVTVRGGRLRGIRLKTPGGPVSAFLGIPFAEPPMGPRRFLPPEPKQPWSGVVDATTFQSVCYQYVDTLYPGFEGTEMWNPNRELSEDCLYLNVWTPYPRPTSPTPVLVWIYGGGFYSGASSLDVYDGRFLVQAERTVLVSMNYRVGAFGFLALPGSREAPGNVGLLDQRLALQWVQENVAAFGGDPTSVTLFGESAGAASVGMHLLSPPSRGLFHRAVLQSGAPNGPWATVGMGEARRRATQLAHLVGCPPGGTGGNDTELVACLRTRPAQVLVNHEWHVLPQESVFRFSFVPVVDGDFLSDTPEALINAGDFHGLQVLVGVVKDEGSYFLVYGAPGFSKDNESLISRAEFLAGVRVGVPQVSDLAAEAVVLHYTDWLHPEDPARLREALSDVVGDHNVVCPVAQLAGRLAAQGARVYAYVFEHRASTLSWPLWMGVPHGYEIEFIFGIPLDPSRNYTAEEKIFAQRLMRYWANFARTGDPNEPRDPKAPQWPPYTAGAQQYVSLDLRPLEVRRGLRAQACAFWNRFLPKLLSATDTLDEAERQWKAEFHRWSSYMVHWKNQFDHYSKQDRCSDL
Summary of the method: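 Quantitative HTS in attached SH-SY5Y cells: 30 min compound exposure, then 90 min with acetylthiocholine and DTNB at 37 C; colour from thiocholine reports AChE activity.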

[2] = target: Acetylcholinesterase (Homo sapiens) (UniProt P22303); experiment: Acetylcholinesterase (AChE) small molecule antagonists: enzyme-based qHTS assay (AID 1347397); settings: Potency: AChE enzyme activity inhibition; outcome: AChE enzyme activity inhibition; also: nearly all actives have a fitted effect of over 55% in size; also: potency is read from the fitted curve at half-maximal effect
Summary of the method: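 First, recombinant human AChE (50 mU/mL as dispensed) received test compound or DMSO. Second, plates stood 30 min at room temperature. Third, DTNB and acetylthiocholine were added, followed by 10 min at room temperature and colorimetric detection.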

[3] = target: Acetylcholinesterase (Homo sapiens) (UniProt P22303); experiment: Acetylcholinesterase (AChE) small molecule antagonists: fluorescence cell-based qHTS assay (AID 1347398); settings: Potency: AChE activity; outcome: AChE activity; also: nearly all actives have a fitted effect of over 50% in size; also: potency is read from the fitted curve at half-maximal effect
Summary of the method: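 Homogeneous quantitative HTS format. SH-SY5Y cells seeded at 2,000 per well settle overnight at 37 C. Compound pretreatment runs 30 min (37 C, 5% CO2); substrate/probe mix then reacts 40 min at RT before reading 490/520 nm.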

[4] = target: Acetylcholinesterase (Homo sapiens) (UniProt P22303); experiment: Acetylcholinesterase (AChE) small molecule antagonists: enzyme-based qHTS assay with human liver microsomes (AID 1347399); settings: Potency: qHTS inhibition; outcome: qHTS inhibition; also: nearly all actives have a fitted effect of over 60% in size
Summary of the method: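 Recombinant human AChE (50 mU/mL in the enzyme mix) and human liver microsomes (0.25 mg/mL final) were preincubated with compound and NADPH (0.25 mg/mL final) for 30 min at 37 C. Acetylthiocholine/DTNB was then added; thiocholine was read colorimetrically after 10 min at room temperature.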

SMILES | Potency [1] | Potency [2] | Potency [3] | Potency [4] | activity, negative = inhibition [1] | activity change, negative = inhibition [2] | activity change, negative = inhibition [3] | activity change, negative = inhibition [4]
CC(C)c1ccccc1C(C)C | inactive | inactive | inactive | inactive |  |  |  | 
Oc1cc2ccccc2cc1O | inactive | inactive | inactive | inactive |  |  |  | 
CCC(=O)OC(C)c1ccccc1 (stereo not given) | inactive | inactive | inactive | inactive |  |  |  | 
CCCCCCCC(C)=O | inactive | inactive | inactive | inactive |  |  |  | 
C=CC(=O)OCCCCCC | inactive | inactive | inactive | inactive |  |  |  | 
CCCCCC[C@@H](CCC)C(=O)O | inactive | inactive | inactive | inactive |  |  |  | 
CC(N)CN (stereo not given) | inactive | inactive | inactive | inactive |  |  |  | 
Oc1ccc(O)cc1 | inactive | inactive | inactive | inactive |  |  |  | 
Cc1ccc(N)c(S(=O)(=O)O)c1 | inactive | inactive | inactive | inactive |  |  |  | 
c1cc[c]([Bi]([c]2ccccc2)[c]2ccccc2)cc1 | inactive | inactive | inactive | inactive |  |  |  | 
N#Cc1ccc(CC(=O)c2cccc(C(F)(F)F)c2)cc1 | inactive | inactive | inactive | inactive |  |  |  | 
CC1=C(CC(=O)O)c2cc(F)ccc2/C1=C\c1ccc(S(C)=O)cc1 (stereo not given) | inactive | inactive | inactive | inactive |  |  |  | 
O=c1[nH]c(=O)n([C@H]2C[C@H](O)[C@@H](CO)O2)cc1C(F)(F)F | inactive | inactive | inactive | inactive |  |  |  | 
Cc1ccccc1C(=O)N1CC/C(=N\OS(=O)(=O)O)c2ccc(Cl)cc21 | inactive | inactive | inactive | inactive |  |  |  | 
CC(=O)OCC(C)C | inactive | inactive | inactive | inactive |  |  |  | 
COc1cc(C)c(Cc2cnc(N)nc2N)cc1OC | inactive | inactive | inactive | inactive |  |  |  | 
OCC(CO)(CO)COCC(CO)(CO)CO | inactive | inactive | inactive | inactive |  |  |  | 
CC/C=C\CCCCCO | inactive | inactive | inactive | inactive |  |  |  | 
CCN1CCCC1=O | inactive | inactive | inactive | inactive |  |  |  | 
O=c1[nH]c(=O)n([C@H]2CCCO2)cc1F | inactive | inactive | inactive | inactive |  |  |  | 

SMILES | Potency [1] | Potency [2] | Potency [3] | Potency [4] | activity, negative = inhibition [1] | activity change, negative = inhibition [2] | activity change, negative = inhibition [3] | activity change, negative = inhibition [4]
CCCCC(CC)C(=O)OCCOCCOCCOC(=O)C(CC)CCCC (stereo not given) | inactive | inactive | inactive | inactive |  |  |  | 
Cc1cc(OCCOCC[N+](C)(C)Cc2ccccc2)ccc1C(C)(C)CC(C)(C)C | 39.7 µM (active) and 17.4 µM (active) | 56.1 µM (active) and 30.9 µM (active) | 14.1 µM (active) and 8.71 µM (active) | inactive |  |  |  | 
O=C1OC2(c3ccc(O)cc3Oc3cc(O)ccc32)c2ccc(N=C=S)cc21 | inactive | inactive | inactive | inactive |  |  |  | 
O=C1c2cccc(O)c2C(=O)c2c(O)cccc21 | inactive | inactive | inactive | inactive |  |  |  | 
CC(O)CN (stereo not given) | inactive | inactive | inactive | inactive |  |  |  | 
O=C(O)CSCC(=O)NC1CCSC1=O (stereo not given) | inactive | inactive | inactive | inactive |  |  |  | 
CC(C)Nc1cccnc1N1CCN(C(=O)c2cc3cc(NS(C)(=O)=O)ccc3[nH]2)CC1 | inactive | inactive | inactive | inactive |  |  |  | 
O=C1c2ccccc2C(=O)C1c1ccc2ccccc2n1 | inactive | inactive | inactive | inactive |  |  |  | 
CNc1c2c(nn1C)CCCC2 | inactive | inactive | inactive | inactive |  |  |  | 
C=CCCCCCC | inactive | inactive | inactive | inactive |  |  |  | 
CN1CCCN(C(c2ccccc2)c2ccc(Cl)cc2)CC1 (stereo not given) | inactive | inactive | inactive | inactive |  |  |  | 
ClC/C=C/CCl | inactive | inactive | inactive | inactive |  |  |  | 
C=COC(=O)C(C)(CC)CCC(C)C (stereo not given) | inactive | inactive | inactive | inactive |  |  |  | 
O=S(=O)(O)c1ccc(O)cc1 | inactive | inactive | inactive | inactive |  |  |  | 
O=C(O)c1ccccc1Nc1cc(Cl)ccc1C(=O)O |  |  |  |  | 1.23% [at 23.6 µM] | 2.19% [at 23.6 µM] | 2.35% [at 23.8 µM] | 0.168% [at 23.6 µM]
NCCCCCCN | inactive | inactive | inactive | inactive |  |  |  | 
CC(=O)CCc1ccccc1 | inactive | inactive | inactive | inactive |  |  |  | 
CC(=O)O[C@H]1C[C@@H]2CC[C@@]1(C)C2(C)C | inactive | inactive | inactive | inactive |  |  |  | 
Cc1ncc(CO)c(C=O)c1O | inactive | inactive | inactive | inactive |  |  |  | 
CN(C)CCOCCN(C)C | inactive | inactive | inactive | inactive |  |  |  | 

SMILES | Potency [1] | Potency [2] | Potency [3] | Potency [4] | activity, negative = inhibition [1] | activity change, negative = inhibition [2] | activity change, negative = inhibition [3] | activity change, negative = inhibition [4]
COCCOCCOCCOCCOCCO | inactive | inactive | inactive | inactive |  |  |  | 
C=CC(C)CCC=C(C)C (stereo not given) | inactive | inactive | inactive | inactive |  |  |  | 
CN(C)c1ccc(Cc2ccc(N(C)C)cc2)cc1 | inactive | inactive | inactive | inactive |  |  |  | 
Cc1c(N)cccc1C(F)(F)F | inactive | inactive | inactive | inactive |  |  |  | 
OC[C@@H](O)[C@@H](O)[C@H](O)[C@H](O)CO | inactive | inactive | inactive | inactive |  |  |  | 
C#Cc1cccc(Nc2ncnc3cc(OCCOC)c(OCCOC)cc23)c1 | inactive | inactive | inactive | inactive |  |  |  | 
c1ccc(CCCc2ccncc2)cc1 | inactive | inactive | inactive | inactive |  |  |  | 
C[C@H]1[C@H](NC(=O)/C(=N/OC(C)(C)C(=O)O)c2csc(N)n2)C(=O)N1S(=O)(=O)O (stereo in doubt) | inactive | inactive | inactive | inactive |  |  |  | 
CN1CCN(c2c(F)cc3c(=O)c(C(=O)O)cn(CCF)c3c2F)CC1 | inactive | inactive | inactive | inactive |  |  |  | 
O=C=Nc1ccc(Cc2ccc(N=C=O)cc2)cc1 | inactive | inactive | inactive | inactive |  |  |  | 
CCOC(/C=C(\C)CCC=C(C)C)OCC | inactive | inactive | inactive | inactive |  |  |  | 
CC1(C)CC(OC(=O)CCCCCCCCC(=O)OC2CC(C)(C)NC(C)(C)C2)CC(C)(C)N1 |  |  |  |  | -3.47% [at 23.6 µM] | 1.77% [at 23.6 µM] | -14.4% [at 23.8 µM] | 0.16% [at 23.6 µM]
CCCCOC(=O)CO | inactive | inactive | inactive | inactive |  |  |  | 
Cc1ccncc1 | inactive | inactive | inactive | inactive |  |  |  | 
CCN[C@H]1CN(CCCOC)S(=O)(=O)c2sc(S(N)(=O)=O)cc21 | inactive | inactive | inactive | inactive |  |  |  | 
Cc1ccc(C(=O)c2ccc(CC(=O)O)n2C)cc1 | inactive | inactive | inactive | inactive |  |  |  | 
CO[Si](C)(C)OC | inactive | inactive | inactive | inactive |  |  |  | 
CN(C)N=Nc1ccccc1 | inactive | inactive | inactive | inactive |  |  |  | 
CC1(C)O[C@@H]2[C@@H](CO[C@@]3(COS(N)(=O)=O)OC(C)(C)O[C@@H]23)O1 | inactive | inactive | inactive | inactive |  |  |  | 
Cc1ccc(NC(=O)N(C)C)cc1NC(=O)N(C)C | inactive | inactive | inactive | inactive |  |  |  | 
